# Test results published in the supplement of paper PMC8728848.
# Only a selection was taken, and the strongest signals are over-represented in it overall.
# B1: AidA (Burkholderia cenocepacia) (protein)
# chain: MSRVTDVLVSFDTETILKKYPNPSKNPAAPTLIDWRYVYMVTNQDNVISGQAGGELDLKAQVGDLIRWRETSLSLGFENQVVFYKFIGNVGNDLISTPTPRVAEASIPVPNTSKPEVPTCQKVANYYWSSECLKVGRVTYHFQFQIIDRNCQSQGCFSWDPFISIHN
# Assays:
# Assay in all cases: glycan array binding signal (z-score within array); higher = stronger binding
# Conditions in all cases: glycan notation: IUPAC condensed, linker removed
# [1] = target: GlcNAc(a1-4)Gal(b1-4)GlcNAc(b1-3)Gal(b1-4)GlcNAc
# Procedure, shortened: (§1)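 The binding signal is a Z-score computed within each array. Data were drawn from 3228 arrays in the Consortium for Functional Glycomics database, restricted to those with a known protein sequence. Scores were averaged over arrays of the same protein sequence at different concentrations or buffers, and over linkers, and negative values can be taken as non-binding.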
# [2] = target: GlcNAc(b1-2)Man(a1-3)[GlcNAc(b1-4)][GlcNAc(b1-2)Man(a1-6)]Man(b1-4)GlcNAc(b1-4)[Fuc(a1-6)]GlcNAc
# Procedure, shortened: as §1
# [3] = target: GlcNAc(b1-3)Gal(b1-4)GlcNAc(b1-2)[GlcNAc(b1-3)Gal(b1-4)GlcNAc(b1-6)]Man(a1-6)[GlcNAc(b1-3)Gal(b1-4)GlcNAc(b1-2)Man(a1-3)]Man(b1-4)GlcNAc(b1-4)GlcNAc
# Procedure, shortened: as §1
# [4] = target: GlcNAc(b1-3)Gal(b1-4)GlcNAc(b1-3)Gal(b1-4)GlcNAc
# Procedure, shortened: as §1
# [5] = target: GlcNAc(b1-3)Gal(b1-4)GlcNAc(b1-3)Gal(b1-4)GlcNAc(b1-3)Gal(b1-4)GlcNAc(b1-3)Gal(b1-4)GlcNAc(b1-2)Man(a1-3)[GlcNAc(b1-3)Gal(b1-4)GlcNAc(b1-3)Gal(b1-4)GlcNAc(b1-3)Gal(b1-4)GlcNAc(b1-3)Gal(b1-4)GlcNAc(b1-2)Man(a1-6)]Man(b1-4)GlcNAc(b1-4)[Fuc(a1-6)]GlcNAc
# Procedure, shortened: as §1
# [6] = target: GlcNAc(b1-3)Gal(b1-4)GlcNAc(b1-3)[GlcNAc(b1-3)Gal(b1-4)GlcNAc(b1-3)]GalNAc
# Procedure, shortened: as §1
# [7] = target: GlcNAc(b1-3)Gal(b1-4)GlcNAc(b1-6)[Gal(b1-3)]GalNAc
# Procedure, shortened: as §1
# GlcNAc(b1-3)Man = target: GlcNAc(b1-3)Man
# Procedure, shortened: as §1
# [8] = target: Man(a1-2)Man(a1-3)[Man(a1-2)Man(a1-6)]Man
# Procedure, shortened: as §1
# [9] = target: Man(a1-2)Man(a1-3)[Man(a1-2)Man(a1-6)]Man(a1-6)[Man(a1-2)Man(a1-2)Man(a1-3)]Man(b1-4)GlcNAc(b1-4)GlcNAc
# Procedure, shortened: as §1
# [10] = target: Man(a1-2)Man(a1-6)[Man(a1-3)]Man(a1-6)[Man(a1-2)Man(a1-2)Man(a1-3)]Man
# Procedure, shortened: as §1
# [11] = target: Man(a1-3)[Man(a1-6)]Man(b1-4)GlcNAc(b1-4)GlcNAc
# Procedure, shortened: as §1
# [12] = target: Man(a1-3)[Man(a1-6)]Man(b1-4)GlcNAc(b1-4)[Fuc(a1-6)]GlcNAc
# Procedure, shortened: as §1
# Neu5Ac(a2-3)Gal = target: Neu5Ac(a2-3)Gal
# Procedure, shortened: as §1
# [13] = target: Neu5Ac(a2-3)Gal(b1-3)GalNAc
# Procedure, shortened: as §1
# [14] = target: Neu5Ac(a2-3)Gal(b1-3)GlcNAc(b1-3)Gal(b1-3)GlcNAc
# Procedure, shortened: as §1
# [15] = target: Neu5Ac(a2-3)Gal(b1-4)GlcNAc(b1-2)Man
# Procedure, shortened: as §1
# [16] = target: Neu5Ac(a2-3)Gal(b1-4)GlcNAc(b1-3)Gal(b1-4)GlcNAc(b1-6)[Gal(b1-3)]GalNAc
# Procedure, shortened: as §1
# [17] = target: Neu5Ac(a2-3)Gal(b1-4)GlcNAc(b1-6)[Neu5Ac(a2-3)Gal(b1-3)]GalNAc
# Procedure, shortened: as §1
# [18] = target: Neu5Ac(a2-3)Gal(b1-4)[Fuc(a1-3)]GlcNAc(b1-3)GalNAc
# Procedure, shortened: as §1
# [19] = target: Neu5Ac(a2-3)Gal6S(b1-4)GlcNAc
# Procedure, shortened: as §1
# [20] = target: Neu5Ac(a2-3)[GalNAc(b1-4)]Gal(b1-4)GlcNAc
# Procedure, shortened: as §1
# [21] = target: Neu5Ac(a2-6)Gal(b1-4)GlcNAc(b1-2)Man(a1-3)Man(b1-4)GlcNAc(b1-4)GlcNAc
# Procedure, shortened: as §1
# [22] = target: Neu5Ac(a2-6)Gal(b1-4)GlcNAc(b1-2)Man(a1-3)[GlcNAc(b1-2)Man(a1-6)]Man(b1-4)GlcNAc(b1-4)GlcNAc
# Procedure, shortened: as §1
# [23] = target: Neu5Ac(a2-6)Gal(b1-4)GlcNAc(b1-2)Man(a1-6)Man(b1-4)GlcNAc(b1-4)GlcNAc
# Procedure, shortened: as §1
# [24] = target: Neu5Ac(a2-6)Gal(b1-4)GlcNAc(b1-2)Man(a1-6)[Man(a1-3)]Man(b1-4)GlcNAc(b1-4)GlcNAc
# Procedure, shortened: as §1
# [25] = target: Neu5Ac(a2-6)Gal(b1-4)GlcNAc(b1-6)[Gal(b1-3)]GalNAc
# Procedure, shortened: as §1
# [26] = target: Neu5Ac(a2-6)GlcNAc(b1-4)GlcNAc(b1-4)GlcNAc
# Procedure, shortened: as §1
# Neu5Ac(b2-6)GalNAc = target: Neu5Ac(b2-6)GalNAc
# Procedure, shortened: as §1
# [27] = target: Neu5Gc(a2-8)Neu5Gc(a2-3)Gal(b1-4)GlcNAc(b1-3)Gal(b1-4)GlcNAc
# Procedure, shortened: as §1
binder,measurement,setting,value
B1,glycan array binding signal (z-score),[1],0.177
same,glycan array binding signal (z-score),[2],-0.375
same,glycan array binding signal (z-score),[3],2.61
same,glycan array binding signal (z-score),[4],0.86
same,glycan array binding signal (z-score),[5],-0.735
same,glycan array binding signal (z-score),[6],-0.928
same,glycan array binding signal (z-score),[7],-0.57
same,glycan array binding signal (z-score),GlcNAc(b1-3)Man,-0.022
same,glycan array binding signal (z-score),[8],-0.113
same,glycan array binding signal (z-score),[9],0.274
same,glycan array binding signal (z-score),[10],-0.364
same,glycan array binding signal (z-score),[11],-0.131
same,glycan array binding signal (z-score),[12],1.97
same,glycan array binding signal (z-score),Neu5Ac(a2-3)Gal,-0.347
same,glycan array binding signal (z-score),[13],-0.739
same,glycan array binding signal (z-score),[14],-0.146
same,glycan array binding signal (z-score),[15],1.58
same,glycan array binding signal (z-score),[16],-0.559
same,glycan array binding signal (z-score),[17],-0.108
same,glycan array binding signal (z-score),[18],1.86
same,glycan array binding signal (z-score),[19],-0.261
same,glycan array binding signal (z-score),[20],-0.388
same,glycan array binding signal (z-score),[21],-0.123
same,glycan array binding signal (z-score),[22],-0.443
same,glycan array binding signal (z-score),[23],-0.428
same,glycan array binding signal (z-score),[24],0.17
same,glycan array binding signal (z-score),[25],-0.153
same,glycan array binding signal (z-score),[26],-0.74
same,glycan array binding signal (z-score),Neu5Ac(b2-6)GalNAc,0.412
same,glycan array binding signal (z-score),[27],-0.459
